Assay results published in PubChem BioAssay (Tox21).
Values joined by “and” are separate entries in the source; they are usually repeats but may differ in a detail not shown here. Equal entries are not always repeated. Results filed as inconclusive are left out. A call without a number means that no potency is given here. Active and inactive are the calls of the source. Calls follow the shape of the dose curve; as a rule, active = well fitted curve in the direction sought with a large enough effect in the repeat runs; inconclusive = weak or mixed curves; inactive = no such curve, though single readings can be large; an effect the other way counts as inactive or inconclusive.

Assay: qHTS assay for identifying genotoxic compounds that show differential cytotoxicity against isogenic chicken DT40 cell lines with known DNA damage response pathways - wild type cell line (AID 743012); also: nearly all actives have a fitted effect of over 60% in size
Conditions: DT40 wild type chicken cells viability, CellTiter-Glo, 40 h; series mostly up to 68.4 µM
Procedure, shortened: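 Viability of DNA repair-proficient chicken DT40 cells was assessed by CellTiter-Glo luminescence following 40 h compound exposure at 37 C/5% CO2.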

| Structure (SMILES) | Potency |
| --- | --- |
| O=C1NC(=O)[C@@]2(CCOc3ccc(F)cc32)N1 | inactive |
| C=CCCCCCCCCC=O | inactive |
| CCCC(=O)O[C@]1(C(=O)CO)CC[C@H]2[C@@H]3CCC4=CC(=O)CC[C@]4(C)[C@H]3[C@@H](O)C[C@@]21C | inactive |
| CCC=O | inactive |
| NC(=O)c1ccc([N+](=O)[O-])cc1 | inactive |
| Cc1cc(O)cc2c1O[C@](C)(CCC[C@H](C)CCC[C@H](C)CCCC(C)C)CC2 | inactive |
| CC[N+](C)(C)c1cccc(O)c1 | inactive |
| COc1c(N2C[C@@H]3CCCN[C@@H]3C2)c(F)cc2c(=O)c(C(=O)O)cn(C3CC3)c12 | inactive |
| NS(=O)(=O)c1cc2c(cc1Cl)NC(C1CC3C=CC1C3)NS2(=O)=O (stereo unspecified) | inactive |
| Cn1cc(S(C)=O)c(=O)c2ccc(F)cc21 (stereo unspecified) | inactive |
| NC(=O)c1cn(Cc2c(F)cccc2F)nn1 | inactive |
| NCCc1cnc[nH]1 | inactive |
| COC(=O)NN | inactive |
| O=C(O)CCCc1ccccc1 | inactive |
| CC(=O)Nc1c(I)cc(I)c(C(=O)O)c1I | inactive |
| Nc1cc(=O)[nH]c(N)n1 | inactive |
| C/C=C(\C)C#N | inactive |
| OCCCC1CCCCC1 | inactive |
| c1ccc(CC2=NCCN2)cc1 | inactive |
| O=c1cc(CO)occ1O | inactive |
| CC1(C)CO[C@@H](CC(=O)O)CN1 | inactive |
| O=C(O)CN(CCOCCOCCN(CC(=O)O)CC(=O)O)CC(=O)O | inactive |
| CCCCCOC(=O)CCCCC | inactive |

Assay: qHTS assay for identifying genotoxic compounds that show differential cytotoxicity against isogenic chicken DT40 cell lines with known DNA damage response pathways - Rev3 mutant cell line (AID 743014); also: nearly all actives have a fitted effect of over 55% in size; also: potency is read from the fitted curve at half-maximal effect
Conditions: chicken DT40 Rev3-/- viability, CellTiter-Glo, 40 h; series mostly up to 68.4 µM

| Structure (SMILES) | Potency |
| --- | --- |
| C=CCCCCCCCCC=O | inactive |
| CCCC(=O)O[C@]1(C(=O)CO)CC[C@H]2[C@@H]3CCC4=CC(=O)CC[C@]4(C)[C@H]3[C@@H](O)C[C@@]21C | inactive |
| O=C1CCCN1C1CCCCC1 | inactive |
| CCC=O | inactive |
| CC(C)(C)c1ccc(O)c(O)c1 | 12.6 µM (active) and 7.27 µM (active) |
| NC(=O)c1ccc([N+](=O)[O-])cc1 | inactive |
| Cc1cc(O)cc2c1O[C@](C)(CCC[C@H](C)CCC[C@H](C)CCCC(C)C)CC2 | inactive |
| C=C(C)CS(=O)(=O)O | inactive |
| CC/C=C\CC/C=C/C(OCC)OCC | 48.6 µM (active) |
| CC[N+](C)(C)c1cccc(O)c1 | inactive |
| CCN(CC)CCOCCOC(=O)C1(c2ccccc2)CCCC1 | 2.11 µM (active) |
| c1cnc(N2CCN(Cc3ccc4c(c3)OCO4)CC2)nc1 | inactive |
| CC(C[N+](C)(C)C)OC(N)=O (stereo unspecified) | inactive |
| NS(=O)(=O)c1cc2c(cc1Cl)NC(C1CC3C=CC1C3)NS2(=O)=O (stereo unspecified) | inactive |
| Cn1cc(S(C)=O)c(=O)c2ccc(F)cc21 (stereo unspecified) | inactive |
| NC(=O)c1cn(Cc2c(F)cccc2F)nn1 | inactive |

| Structure (SMILES) | Potency |
| --- | --- |
| O=c1[nH]c(=O)n([C@H]2C[C@H](O)[C@@H](CO)O2)cc1I | 1.8 µM (active) |
| NC(=O)c1ccc(N)cc1 | inactive |
| COC(=O)NN | inactive |
| O=C(O)CCCc1ccccc1 | inactive |
| CC(=O)Nc1c(I)cc(I)c(C(=O)O)c1I | inactive |
| C1CN(CCOCCN2CCOCC2)CCO1 | inactive |
| Nc1cc(=O)[nH]c(N)n1 | inactive |
| C/C=C(\C)C#N | inactive |
| OCCCC1CCCCC1 | inactive |
| c1ccc(CC2=NCCN2)cc1 | inactive |
| O=c1cc(CO)occ1O | inactive |
| CN(C(=O)c1c(O)c2ccccc2n(C)c1=O)c1ccccc1 | inactive |
| FC(F)OC(Cl)C(F)(F)F (stereo unspecified) | inactive |
| CC1(C)CO[C@@H](CC(=O)O)CN1 | inactive |
| O=C(O)CN(CCOCCOCCN(CC(=O)O)CC(=O)O)CC(=O)O | inactive |
| CCCCCOC(=O)CCCCC | inactive |

Assay: qHTS assay for identifying genotoxic compounds that show differential cytotoxicity against isogenic chicken DT40 cell lines with known DNA damage response pathways - Rad54/Ku70 mutant cell line (AID 743015); also: nearly all actives have a fitted effect of over 60% in size; also: potency is read from the fitted curve at half-maximal effect
Conditions: DT40 Rad54/Ku70 mutant viability, CellTiter-Glo, 40 h; series mostly up to 66.8 µM

| Structure (SMILES) | Potency |
| --- | --- |
| CCCCCCOC(=O)CCCCC(=O)OCCCCCC | inactive |
| O=C1NC(=O)[C@@]2(CCOc3ccc(F)cc32)N1 | inactive |
| C=CCCCCCCCCC=O | inactive |
| CCCC(=O)O[C@]1(C(=O)CO)CC[C@H]2[C@@H]3CCC4=CC(=O)CC[C@]4(C)[C@H]3[C@@H](O)C[C@@]21C | inactive |
| O=C1CCCN1C1CCCCC1 | inactive |
| CC(C)(C)c1ccc(O)c(O)c1 | 12.6 µM (active) and 10.5 µM (active) |
| NC(=O)c1ccc([N+](=O)[O-])cc1 | inactive |
| Cc1cc(O)cc2c1O[C@](C)(CCC[C@H](C)CCC[C@H](C)CCCC(C)C)CC2 | inactive |
| CC/C=C\CC/C=C/C(OCC)OCC | 61.1 µM (active) |
| COc1c(N2C[C@@H]3CCCN[C@@H]3C2)c(F)cc2c(=O)c(C(=O)O)cn(C3CC3)c12 | inactive |
| CCN(CC)CCOCCOC(=O)C1(c2ccccc2)CCCC1 | 5.96 µM (active) |
| c1cnc(N2CCN(Cc3ccc4c(c3)OCO4)CC2)nc1 | inactive |
| CC(C[N+](C)(C)C)OC(N)=O (stereo unspecified) | inactive |
| NS(=O)(=O)c1cc2c(cc1Cl)NC(C1CC3C=CC1C3)NS2(=O)=O (stereo unspecified) | inactive |
| Cn1cc(S(C)=O)c(=O)c2ccc(F)cc21 (stereo unspecified) | inactive |
| NC(=O)c1cn(Cc2c(F)cccc2F)nn1 | inactive |

| Structure (SMILES) | Potency |
| --- | --- |
| O=c1[nH]c(=O)n([C@H]2C[C@H](O)[C@@H](CO)O2)cc1I | 2.02 µM (active) |
| N=c1nc(N2CCCCC2)cc(N)n1O | inactive |
| NCCc1cnc[nH]1 | inactive |
| NC(=O)c1ccc(N)cc1 | inactive |
| COC(=O)NN | inactive |
| O=C(O)CCCc1ccccc1 | inactive |
| CC(=O)Nc1c(I)cc(I)c(C(=O)O)c1I | inactive |
| Nc1cc(=O)[nH]c(N)n1 | inactive |
| C/C=C(\C)C#N | inactive |
| OCCCC1CCCCC1 | inactive |
| FC1(F)C(F)(F)C(F)(F)C2(F)C(F)(F)C(F)(F)C(F)(F)C(F)(F)C2(F)C1(F)F (stereo unspecified) | 21.1 µM (active) |
| FC(F)OC(Cl)C(F)(F)F (stereo unspecified) | inactive |
| CC1(C)CO[C@@H](CC(=O)O)CN1 | inactive |
| O=C(O)CN(CCOCCOCCN(CC(=O)O)CC(=O)O)CC(=O)O | inactive |
| CCCCCOC(=O)CCCCC | inactive |
